# The supplement of paper PMC10105736
# ± gives the standard deviation of the averaged measurements.
# What was measured:
# Assay in all cases: MAPPIT interaction score (arbitrary units); higher = stronger binary interaction signal, active = hit call of the paper;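 active = MAPPIT score above the 99th percentile of random reference set scores in the same batch; inactive = at or below it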
# GILT3 = conditions: MAPPIT configuration: N-N; pair source set: Finley_Y2H
# Fer1HCH = conditions: MAPPIT configuration: N-N; pair source set: Curagen_low_conf
# mino = conditions: MAPPIT configuration: N-N; pair source set: Lit-BS-16
# Fatp3 = conditions: MAPPIT configuration: N-N; pair source set: Curagen_low_conf
# Fkbp39 = conditions: pair source set: Lit-BM-16
# GluRIIC = conditions: MAPPIT configuration: N-N; pair source set: Lit-BS-16
# Eglp4 = conditions: MAPPIT configuration: N-C; pair source set: screen_3
# Faf2 = conditions: MAPPIT configuration: N-C; pair source set: screen_4
# RIC-3 = conditions: MAPPIT configuration: N-C; pair source set: screen_4
# 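Note: HEK293T cells with Epo stimulation, STAT-responsive firefly luciferase reporter, fold induction versus unstimulated cells divided by the larger fold induction of two negative controls lacking either bait or prey.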
binder,measurement,setting,value
fog (protein) MSPPNCLLAVLALTVFIGANNALPITSRPIEGNVQRMVWEDWVNLDPEQRNLTKEKKITAKSIFTLPFRHCPQGHTLFNQLCIPQSNIDPTDLVKQELILAGGSNGSPPPPPIGDYDYGDDEESEEIVYDLSVIPTAMQDGLPPSVGTGDQALPSEDAPLKFNIFEKKFPTGTGEHEEMPLPPDMAAATYAKNISTTPETSTSITPTSTTTFAVPSVPSGEASNRIPGGVDLLAAPSDAFSTSTTLSMPTSNTTTTSNKDIGQVESIVLPADQEHDGLVHLVTSSLSDNDSDDSSTTLNGFNAEADLAQLLKVDAFWPVYDGSIELLPPLFSHRKVAPPLSADQDVKTKHAVDAAEKVGAELEEEVGEEEVTATDILPSEEDEYTTETATTTGDTTVAEASMDTSTATSTSGQSSPHPPEEPEIDERENRLVLIKSKVQPVQLTTTTSATATTAADVANSSSSTDRFHYQHFVEDESSTTTATPEPSSSTPGDPIEQSDMPASDNDNLMTNTIGGRGDDDDDGGHKATSEIHVQQELRLINELVKGKQRQQHQPQKQQLEPTSTEITSALTSTSTEDATTTTTTTTAYTNWSKVMPQLGQSTSETAATTETVATSGQVNEISLTATSASTEVKHFSITNRSYRNSKIIREDRLTVEPEGIVESAASTESAGTAATTPNSSSNPDGYTPLWWLPSIGWRLDRHLDGNGEDQSLLLRFFSTFRGSNTAATTR,MAPPIT interaction score,GILT3,-0.488 (inactive)
Hn (protein) MYQRQVSFDKPTRVEDSAYIVEGVDIKEARNTCLLFSPKDSSLSSGALANILAIFKKHDINLVHIESRSSLRVPGYEFFVEADGKSGALGKAIEDVKEQCSYFNIISRDYKDNATAVPWFPRRIRDLDRFANQILSYGSELDADHPGFTDPEYRKRRKYFADIAYNYKHGEPLPHVDYTKEEIETWGIIFRNLTKLYKTHACREYNHVFPLLVDNCGFREDNIPQLEDVSNFLRDCTGFTLRPVAGLLSSRDFLAGLAFRVFHSTQYIRHPSKPMYTPEPDVCHELMGHVPLFADPAFAQFSQEIGLASLGAPDDYIEKLSTIFWFTVEYGVCRQEGELKAYGAGLLSSYGELEYCLTDKPQLKDFEPEVTGVTKYPITQFQPLYYVADSFETAKEKTIKFANSIPRPFGVRYNAYTQSVEVLDSKPQISNLMDNINSEFQILQNAVAKLRV,MAPPIT interaction score,Fer1HCH,0.406 (inactive)
same,MAPPIT interaction score,mino,0.808 (inactive)
cnn (protein) MNSNRTSSSHNSRNLKILNASFDVPRPPGGGNSPLPSQGRSVRELEEQMSALRKENFNLKLRIYFLEEGQPGARADSSTESLSKQLIDAKIEIATLRKTVDVKMELLKDAARAISHHEELQRKADIDSQAIIDELQEQIHAYQMAESGGQPVENIAKTRKMLRLESEVQRLEEELVNIEARNVAARNELEFMLAERLESLTACEGKIQELAIKNSELVERLEKETASAESSNEAIDSLKVELEACRKENQDLVTSIRTLKHDMKRQVRSMKEAANTMDVQRQSILLLEATIKRKEKSCGSMQKNVLNYEALIAKLNAELETMRQQNVYFRELSENLQQKEVRQLDRGVAIVQPMRMTADAGRFVWQSGTIVAQEPLPLERQSAAATSNVSVSAVRLSSGPPPDQTYPVNGHDRAKYGLLQLFAAKLDWISAVPLALGHLALKIILLAMRLHSCLQNVHIPLRANRDLGAQLADKICELQEAQEKLKERERIHEQACRTIQKLMQKLSSQEKEIKKLNQENEQSANKENDCAKTVISPSSSGRSMSDNEASSQEMSTNLRVRYELKINEQEEKIKQLQTEVKKKTANLQNLVNKELWEKNREVERLTKLLANQQKTLPQISEESAGEADLQQSFTEAEYMRALERNKLLQRKVDVLFQRLADDQQNSAVIGQLRLELQQARTEVETADKWRLECVDVCSVLTNRLEELAGFLNSLLKHKDVLGVLAADRRNAMRKAVDRSLDLSKSLNMTLNITATSLADQSLAQLCNLSEILYTEGDASHKTFNSHEELHAATSMAPTVENLKAENKALKKELEKRRSSEGQRKERRSLPLPSQQFDNQSESEAWSEPDRKVSLARIGLDETSNSLAAPEQAISESESEGRTCATRQDRNRNSERIAQLEEQIAQKDERMLNVQCQMVELDNRYKQEQLRCLDITQQLEQLRAINEALTADLHAIGSHEEERMVELQRQLELKNQQIDQLKLAHSTLTADSQITEMELQALQQQMQEIEQLHADSVETLQSQLQKLKLDAVQQLEEHERLHREALERDWVALTTYQEQAQQLLELQRSLDYHQENEKELKQTLVENELATRALKKQLDESTLQASKAVMERTKAYNDKLQLEKRSEELRLQLEALKEEHQKLLQKRSNSSDVSQSGYTSEEVAVPMGPPSGQATTCKQAAAAVLGQRVNTSSPDLGIESDAGRISSVEVSNAQRAMLKTVEMKTEGSASPKAKSEESTSPDSKSNVATGAATVHDCAKVDLENAELRRKLIRTKRAFEDTYEKLRMANKAKAQVEKDIKNQILKTHNVLRNVRSNMENEL,MAPPIT interaction score,Fatp3,-0.429 (inactive)
Fkbp39 (protein) MSMFWGLNMKPERKYSQTIIKSFHISGVALDKGQEAKLYLAAEKQEYIVATVTKAIPQVALDLNFSKGDRIMFYTAGDASVSLLGYLHDIDSEDDEDDDQMTIENLLNSKAIKNSKKSEDDEDENESGEEDEEDTDDDSQIIEEYESFLENGEEEDDDDVDEDNEESGEEDEQDSDDSEAEEEQPKAKVAKLSPGASAKKSGKEQNGVAKKEEAKQQQKKKEKPEAKKEQPKAKEPAKQQPASKDPRTITGGVKIVDQVVGKGEEAKQGKRVSVYYIGRLQSNNKTFDSLLKGKPFKFALGGGEVIKGWDVGVAGMKVGGKRVITCPPHMAYGARGAPPKIGPNSTLVFEVELKAVH,MAPPIT interaction score,Fkbp39; MAPPIT configuration: N-C,3.82 (active)
same,MAPPIT interaction score,Fkbp39; MAPPIT configuration: N-N,2.59 ± 0.55
cora (protein) MPAEIKPSAPAEPETPTKSKPKSSSSSHGKPALARVTLLDGSLLDVSIDRKAIGRDVINSICAGLNLIEKDYFGLTYETPTDPRTWLDLEKPVSKFFRTDTWPLTFAVKFYPPEPSQLKEDITRYHLCLQVRNDILEGRLPCTFVTHALLGSYLVQSEMGDYDAEEMPTRAYLKDFKIAPNQTAELEDKVMDLHKTHKGQSPAEAELHYLENAKKLAMYGVDLHPAKDSEGVDIMLGVCASGLLVYRDKLRINRFAWPKILKISYKRHHFYIKIRPGEFEQYESTIGFKLANHRAAKKLWKSCVEHHTFFRLMTPEPVSKSKMFPVFGSTYRYKGRTQAESTNTPVDRTPPKFNRTLSGARLTSRSMDALALAEKEKVARKSSTLDHRGDRNADGDAHSRSPIKNKKEKDADKEAKLREKKQKEKEEKERKEREKRELEEKKKAEKAAKAALAAGAAAGAAVNGNDELNDSNKSDKSSGRRGVGIFSSGRKSKSGSPSKDGKDKSGKDKDKEVGRLGLVVTSGLGDNQQDQNLDEAARNAAKNRGSTTPGVTRQYEYAVDNDGNTSPTRKSYTPGGFRYDQDPNSRKSGADGQEQLSPTSQQKKIGLAFNYAPGNENALKETAEKLKAGQLSPRTQDKLNRGQLSPKSRAKLLQDPLLSPTTRAKLQGSAVDAAAVPLSDSQKRSYSPTKGPQGYSSGAPGSYKPISDPTADFLESQRYNKEPGYVGPSKADVAAGLAGAAGSKKPGSPTKTGKGAPGAAAAAAAGAAGAAAAAAKPKKRRVKIMVITSKFDPSTKRIDAENGSIEHSTGILDPATGLIDTKYGVIDPKKGTLEALNTKTGKKEVFQGDVDGKTGNLHLVSGVADPKTGRLDDTLGQIVCITPQDNPVVELTVITSRIDPATGKIDTVNGDVERSLGVLNLDTGLLDTKYGEINTRTGELKAIDPKSGKIVVSKNVKVDPGTGQITILGIVDPKTNKIDPNQGRLIEVGQQIDPIVEVTSLAGKFDSKRNIIDPKTAQVETSGGQFDPKAGKIDTKYGQIDLVKHTITFNDPKSGKTVTRDIKIEPTTGQIVLKNQVNPKNNKPDKDYARIISLRIVQQRVDPATKAPITEVSASKDKDIVVDPKSNQIWVPTGATDPATKEQQYISSSVDPKTGYVITIYGYLDPKTNEIKKQTKLDPNTIKIEPTSGKIYTATGEVDQATGEPLYAATQVDPESGEVYTKLARVDPKTGKIVIVRILLISKTDERGRPEEIDPSTCEIDPVSGRVLKFFNKTVYVYNMIDPVTGEIVQVDPNDPRFAGARTTVTHTMTLTGEIDPVTGRIKSEYGDIDPNTGDIDPATAVTDPVTGKLILNYAQIDPSHFGKQAQVQTTTETVPITRQQFFDGVKHISKGALRRDSEGSSDDDMTAQYGADQVNEILIGSPAGQAGGKLGKPVSTPTVVKTTTKQVLTKNIDGVTHNVEEEVRNLGTGEVTYSTQEHKADATPTDLSGAYVTATAVTTRTATTHEDLGKNAKTEQLEEKTVATTRTHDPNKQQQRVVTQEVKTTATVTSGDQYQRRDSVSSTSSGDSGTPIDGPYDGASVVRTDNQKSPLFTTSATTGPHVESTRVVLGEDTPGFSGHGEIISTQTVSSKTRTVETITYKTERDGIVETRVEQKITIQSDGDPIDHDKALAEAIQEATAMNPDMTVEKIEIQQQTQ,MAPPIT interaction score,GluRIIC,-0.379 (inactive)
Membrin (protein) MESLYHQTNNVVKDIERDFQRLSQLSAQESLDVENGIQLKITQANANCDRLDVLLYKVPPSQRQSSKLRVDQLKYDLRHLQTSLQTARERRQRRMQEISEREQLLNHRFTANSAQPEETRLQLDYELQHHTQLGNAHRGVDDMIASGSGILESLISQRMTLGGAHKRIQAIGSTLGLSNHTMKLIERRLVEDRRIFIGGVVVTLLIIALIIYFLVL,MAPPIT interaction score,Eglp4,0.261 (inactive)
same,MAPPIT interaction score,Faf2,2.2 (inactive)
same,MAPPIT interaction score,RIC-3,-0.382 (inactive)
